This is a sample that favours compounds with a hit; in the whole collection about 21% have one here.
Pf growth 48h: P. falciparum growth inhibition at 48 hours (one generation) | P. falciparum luciferase growth in erythrocytes, 48 h | Potency, µM (doses to about 28.7 µM), inactives show at the top dose activity change, negative = inhibition, hits mostly inhibitors | 310,000 compounds, 5.9% hits; also: potency is read from the fitted curve at half-maximal effect; % is scaled to controls: 0 for no effect and ±100 for the full control effect
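Here the parasites carry a stable luciferase gene and grow inside erythrocytes in Albumax-based RPMI medium with compound for one erythrocytic cycle. Activity is scored as loss of luminescent signal.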
Pf growth 96h: P. falciparum growth inhibition at 96 hours. P. falciparum luciferase reporter growth, 96 h. Potency, µM (highest dose often 28.7 µM), for inactives: at the highest dose activity change, negative = inhibition, most hits filed as inhibitors. 320,000 compounds, 6.9% hits. AID 504834; also: potency is read from the fitted curve at half-maximal effect; % is scaled to controls: 0 for no effect and ±100 for the full control effect
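Two parasite generations (96 h, 37 C, 5% CO2) of compound exposure in infected erythrocytes (0.05% parasitemia, 2% hematocrit). Luciferase-reporter P. falciparum; decreased luminescence indicates inhibited growth, aimed at apicoplast-acting delayed death.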
CHX counter: counter-screen hit for Shiga toxin inhibitors, cycloheximide; cell reporter, cycloheximide protein synthesis inhibition counterscreen; max response, %; 300,000 compounds, 12% hits; AID 2314; in the data active = max response mostly above about 13%, no sharp cut-off; inactive = mostly below about 14%; also: read at 38.3 µM for the half of the compounds with a filed dose; 0% is about no effect
NS1 inh: inhibitors of influenza NS1 protein function; Potency, µM (top dose mostly 46.1 µM), without a hit: at the top dose activity, positive = more growth; 270,000 compounds, 0.4% hits; calls by dose curve; also: potency is read from the fitted curve at half-maximal effect; actives are rising curves; nearly all actives have a fitted effect of over 50% in size
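A cell-based growth assay was used: compounds that relieve NS1-induced slow growth of budding yeast raise OD600. Assay medium was yeast nitrogen base with ammonium sulphate and -URA supplement, pH 6.0, with 2% galactose.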
Shiga inhibitor: blocks Shiga toxin action in Vero cells; inhibition, % at 38.7 µM; 290,000 compounds, 9.2% hits; AID 2315; Vero cells, Shiga toxin protein synthesis inhibition reporter; in the data active = inhibition mostly above about 28%, no sharp cut-off; inactive = mostly below about 43%; also: 0% is about no effect
SARS PLP yeast: inhibitors of SARS-CoV papain-like protease in yeast; S. cerevisiae expressing SARS-CoV PLpro, growth rescue; Potency, µM (series often up to 32.9 µM), without a hit: at the highest dose activity, positive = growth rescue, usual class: activators; 330,000 compounds, 0.19% hits; calls by dose curve; also: potency is read from the fitted curve at half-maximal effect; 0% is about no effect; nearly all actives have a fitted effect of over 55% in size
Active calls of the source: *. Unless noted, calls follow the shape of the dose curve; as a rule, active = well fitted inhibition curve with a large enough effect; inconclusive = small, poorly fitted or top-dose-only effect, or another doubt; inactive = no such curve, though single readings can be large or run the other way.

How did COc1ccccc1-n1c(SCC(=O)NC2CC2)nc2ccccc2c1=O do in these assays?
Pf growth 48h: inconclusive; Pf growth 96h: inconclusive; SARS PLP yeast: -4%

How did CCn1c(C)cc(/C=C2\NC(=O)N(CC(=O)Nc3cccc(C)c3)C2=O)c1C do in these assays?
Pf growth 48h: inconclusive; Pf growth 96h: inconclusive; CHX counter: 1; NS1 inh: inconclusive; Shiga inhibitor: -11; SARS PLP yeast: -7%

What do the screens show for `C/C(=N\N1CCN(Cc2ccccc2)CC1)c1ccco1`?
Pf growth 48h: 27%; Pf growth 96h: 0%; CHX counter: 15; NS1 inh: 3%; Shiga inhibitor: 53*; SARS PLP yeast: 0%

How did CCOC(=O)NC(=O)CSc1nc(C)cc(C)c1C#N do in these assays?
Pf growth 48h: 148%; Pf growth 96h: 9.3µM*; CHX counter: 22; NS1 inh: -12%; Shiga inhibitor: 17; SARS PLP yeast: -3%

What do the screens show for `CC1CC(=O)c2cnc(Nc3ccccc3)nc2C1` (stereo not given)?
Pf growth 48h: 230%; CHX counter: 48*; NS1 inh: -8%; Shiga inhibitor: 55; SARS PLP yeast: 8%

Results for CCN(Cc1ccccc1)C(=O)CSc1nc(C)cc(C)c1C#N ?
Pf growth 48h: inconclusive; Pf growth 96h: 10µM*; CHX counter: -5; NS1 inh: -61%; Shiga inhibitor: -14; SARS PLP yeast: -18%

What do the screens show for `CC(=O)Nc1ccc(OC(C)=O)cc1`?
Pf growth 48h: -3%; Pf growth 96h: -14%

Results for CC#CC[N+](C)(C)CCCCCCCCCCCC ?
Pf growth 48h: 2.9µM*; Pf growth 96h: 0.59µM*; CHX counter: -1; NS1 inh: -58%; Shiga inhibitor: -12; SARS PLP yeast: -61%

How did CCOc1ccc(C2CC(=O)n3nc(C45CC6CC(CC(C6)C4)C5)nc3S2)cc1OC (stereo not given) do in these assays?
Pf growth 48h: -4%; Pf growth 96h: 12µM*; CHX counter: 5; NS1 inh: 10%; Shiga inhibitor: -3; SARS PLP yeast: -1%

How did N#Cc1nc(COc2cccc(Cl)c2)oc1NCc1ccncc1 do in these assays?
Pf growth 48h: inconclusive; Pf growth 96h: inconclusive; CHX counter: 18*; NS1 inh: -20%; Shiga inhibitor: 54; SARS PLP yeast: 0%

What do the screens show for `COC(=O)C1=C(c2ccc(OCc3ccccc3)cc2)C[C@@H]2CC[C@H]1N2C(=O)NCc1ccc(N(C)C)cc1`?
Pf growth 48h: inconclusive; Pf growth 96h: 9.3µM*; SARS PLP yeast: -7%

What do the screens show for `Cc1cccc(NC(=S)NC2CC3CCC(C2)N3Cc2ccco2)c1C` (stereo not given)?
Pf growth 48h: -15%; Pf growth 96h: inconclusive; CHX counter: -3; NS1 inh: -17%; Shiga inhibitor: -8; SARS PLP yeast: -5%

How did Cn1cc(/C=C/C(=O)N2CCCC(C(=O)c3ccc(C(C)(C)C)cc3)C2)cn1 (stereo not given) do in these assays?
Pf growth 48h: -19%; Pf growth 96h: 20%; CHX counter: 9; NS1 inh: -1%; Shiga inhibitor: 18; SARS PLP yeast: 0%

How did CC(C)N1CCN(Cc2ccc3c(c2)Cc2ccccc2-3)CC1CCO (stereo not given) do in these assays?
Pf growth 48h: inconclusive; Pf growth 96h: inconclusive; CHX counter: -2; NS1 inh: 3%; Shiga inhibitor: -19; SARS PLP yeast: 0%

What do the screens show for `CCOc1cc(/C=N/NC(=O)c2cccnc2)ccc1OCC(=O)N(C)C`?
Pf growth 48h: 0%; Pf growth 96h: 33%; CHX counter: 5; Shiga inhibitor: 5; SARS PLP yeast: 0%

What do the screens show for `CCC1CN(C(=O)NCc2ccccc2)c2ccccc2O1` (stereo not given)?
Pf growth 48h: -6%; Pf growth 96h: inconclusive; CHX counter: 1; NS1 inh: -6%; Shiga inhibitor: -11; SARS PLP yeast: -1%

Results for CN1CCCC(OC(=O)c2ccc(C(C)(C)C)cc2)C1 (stereo not given) ?
Pf growth 48h: inconclusive; Pf growth 96h: inactive; CHX counter: 18*; NS1 inh: -4%; Shiga inhibitor: 28; SARS PLP yeast: -1%

Results for CC1(C)OC(C(O)(c2ccccc2)c2ccccc2)[C@@H](C(O)(c2ccccc2)c2ccccc2)O1 (stereo not given in full) ?
Pf growth 48h: inconclusive; Pf growth 96h: inconclusive; CHX counter: -3; NS1 inh: 11%; Shiga inhibitor: -3; SARS PLP yeast: 1%

How did CCOc1ccc(-c2nnn(CC(=O)NCc3ccc(OC)cc3)n2)cc1OCC do in these assays?
Pf growth 48h: -8%; Pf growth 96h: -16%; CHX counter: -7; NS1 inh: -2%; Shiga inhibitor: -15; SARS PLP yeast: 6%

Results for Cc1cccc(NC(=S)NNC(=O)c2ccc3c(c2)OCO3)c1 ?
Pf growth 48h: 0%; Pf growth 96h: 388%; CHX counter: 116*; NS1 inh: -3%; Shiga inhibitor: 49*; SARS PLP yeast: -8%

What do the screens show for `N#Cc1ccc(-c2csc(NC(=O)/C=C/c3cccs3)n2)cc1`?
Pf growth 48h: inconclusive; Pf growth 96h: 10µM*; CHX counter: -4; NS1 inh: 12%; Shiga inhibitor: -2; SARS PLP yeast: -8%

How did Cc1ccc(NC(=O)c2ccc3c(c2)CCN3S(C)(=O)=O)cc1C do in these assays?
Pf growth 48h: 59%; Pf growth 96h: 0%; CHX counter: 29*; NS1 inh: 3%; Shiga inhibitor: 31*; SARS PLP yeast: -11%

Results for O[C@@H](CNC[C@H](O)c1ccccc1)c1ccccc1 ?
Pf growth 48h: 9.3µM*; Pf growth 96h: 9.3µM*; CHX counter: 2; NS1 inh: -2%; Shiga inhibitor: -4; SARS PLP yeast: -9%

What do the screens show for `C/C(CC(=O)Nc1ccccc1C)=N\NC(=O)Cc1csc(N)n1`?
Pf growth 48h: 10%; Pf growth 96h: -4%; CHX counter: 41*; NS1 inh: 23%; Shiga inhibitor: 62*; SARS PLP yeast: 7%

Results for CCN1CCN(C(c2cccs2)C(C)NC(=S)NC2CCCCC2)CC1 (stereo not given) ?
Pf growth 48h: -7%; Pf growth 96h: -12%; CHX counter: -2; NS1 inh: 5%; Shiga inhibitor: -3; SARS PLP yeast: 0%

What do the screens show for `COCCn1c(SCC(=O)Nc2ccc(Cl)cn2)nnc1-c1ccncc1`?
Pf growth 48h: -5%; Pf growth 96h: inconclusive; CHX counter: 10; Shiga inhibitor: 2; SARS PLP yeast: -3%

How did O=[N+]([O-])c1cccc(/C=N/Nc2nc(N3CCOCC3)nc(N3CCOCC3)n2)c1 do in these assays?
Pf growth 48h: -24%; Pf growth 96h: 70%; CHX counter: -4; NS1 inh: 4%; Shiga inhibitor: -4; SARS PLP yeast: 11%

From PubChem BioAssay
